Measured values as given in PubChem BioAssay (Tox21).
Values without a mark were called inactive. Results filed as inconclusive are left out. Entries that show only a call come without a potency. Activity calls are given as the source filed them. Unless noted, calls follow the shape of the dose curve; as a rule, active = well fitted curve in the direction sought with a large enough effect in the repeat runs; inconclusive = weak or mixed curves; inactive = no such curve, though single readings can be large; an effect the other way counts as inactive or inconclusive.

Legend:
[1] = qHTS assay for small molecule agonists of the p53 signaling pathway - cell viability (AID 651633; calls by dose curve; also: nearly all actives have a fitted effect of over 30% in size; also: potency is read from the fitted curve at half-maximal effect)
Summary of the method: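 p53RE-bla cells were treated with compound for 16 hours at 37 C. Cytotoxicity was then measured as CellTiter-Glo luminescence after 30 min at room temperature.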

[2] = qHTS assay for small molecules that induce genotoxicity in human embryonic kidney cells expressing luciferase-tagged ATAD5 - cell viability (AID 651634; calls by dose curve; also: nearly all actives have a fitted effect of over 25% in size)
Summary of the method: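 Seeding of 2,000 HEK293T ATAD5-luciferase cells per well preceded pin-tool compound transfer. Plates sat 15.5 hr at 37C under 5% CO2, then fluorescence was read after 30 min with CellTiter-Fluor.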

[3] = qHTS assay for small molecule disruptors of the mitochondrial membrane potential - cell viability (AID 720634; calls by dose curve; also: nearly all actives have a fitted effect of over 20% in size; also: potency is read from the fitted curve at half-maximal effect)
Summary of the method: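 Measuring cytotoxicity alongside mitochondrial potential, the screen quantified ATP by luminescence in HepG2 cells after 1 hr compound incubation and a 30 min room-temperature CellTiter-Glo step.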

[4] = qHTS assay for small molecule disruptors of the mitochondrial membrane potential (AID 720635); also: potency is read from the fitted curve at half-maximal effect
Summary of the method: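 HepG2 cells exposed to compound 1 hr at 37C, then Mito-MPS dye 30 min. Ratio read of aggregate (540/590 nm) versus monomer (490/535 nm) fluorescence.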

[5] = qHTS assay to test for compound auto fluorescence at 590 nm (red) in HepG2 cells (AID 720674)
Summary of the method: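 Fluorescence at 590 nm emission following 540 nm excitation was recorded from HepG2 wells one hour after compound transfer, with DMSO-only wells as vehicle and Rose Bengal sodium equivalency as the scale.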

[6] = qHTS assay to test for compound auto fluorescence at 535 nm (green) in HepG2 cells (AID 720675)
[7] = qHTS assay to test for compound auto fluorescence at 460 nm (blue) in HEK293 cells (AID 720678); also: potency is read from the fitted curve at half-maximal effect
Summary of the method: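 HEK293 cells (2,000/well, medium with 10% dialyzed FBS) attached 4-5 hr, then exposed to compound overnight at 37C, 5% CO2. Blue fluorescence read at 405/460 nm, with triamterene as reference fluorophore.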

[8] = qHTS assay to test for compound auto fluorescence at 590 nm (red) in HEK293 cells (AID 720679)
Summary of the method: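 HEK293 cells (2,000/well, 10% dialyzed FBS) attached 4-5 hr, then dosed with compound or DMSO and incubated overnight at 37C, 5% CO2. Red fluorescence read at 540/590 nm, Rose Bengal sodium as reference fluorophore.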

[9] = qHTS assay to test for compound auto fluorescence at 535 nm (green) in HEK293 cells (AID 720680)
[10] = qHTS assay to test for compound auto fluorescence at 460 nm (blue) in HEK293 cell free culture (AID 720681)
Summary of the method: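 Compounds were added to cell-free DMEM with 10% FBS and fluorescence read directly. The blue channel used 405 nm excitation and 460 nm emission, with triamterene as the reference fluorophore.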

[11] = qHTS assay to test for compound auto fluorescence at 535 nm (green) in HEK293 cell free culture (AID 720682)
Summary of the method: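 Steps: dispense DMEM/10% FBS into empty wells; pin in compound or DMSO; measure fluorescence at 485/535 nm. Values are fluorescein equivalents.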

[12] = qHTS assay to test for compound auto fluorescence at 590 nm (red) in HEK293 cell free culture (AID 720683)
Summary of the method: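 Cell-free wells of DMEM with 10% FBS received compound, and intrinsic fluorescence was read at excitation/emission 540/590 nm. Values expressed as equivalence to Rose Bengal sodium.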

[13] = qHTS assay to test for compound auto fluorescence at 590 nm (red) in HepG2 cell free culture (AID 720684)
Summary of the method: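 Compounds are added to culture medium (MEM, 10% FBS) lacking cells, then fluorescence is read at excitation 540 nm, emission 590 nm, with Rose Bengal sodium as the equivalency standard.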

[14] = qHTS assay to test for compound auto fluorescence at 460 nm (blue) in HepG2 cell free culture (AID 720685); also: potency is read from the fitted curve at half-maximal effect
Summary of the method: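 Compound (23 nL) or DMSO pinned into cell-free MEM with 10% FBS; blue fluorescence read at 405/460 nm excitation/emission, expressed as auto-fluorescence equivalency to triamterene.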

[15] = qHTS assay to test for compound auto fluorescence at 535 nm (green) in HepG2 cell free culture (AID 720686)
[16] = qHTS assay to test for compound auto fluorescence at 460 nm (blue) in HepG2 cells (AID 720687); also: potency is read from the fitted curve at half-maximal effect
Summary of the method: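 HepG2 cells in MEM with 10% FBS, attached overnight at 37 C, were exposed to compound or DMSO for 1 hr at 37 C, 5% CO2. Blue fluorescence was read at 405/460 nm, with triamterene as reference fluorophore.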

[17] = target: Glucocorticoid receptor (Homo sapiens) (UniProt P04150); test: qHTS assay to identify small molecule agonists of the glucocorticoid receptor (GR) signaling pathway (AID 720691; active = well fitted activation curve with a large enough effect in the signal ratio in the repeat runs, not every such curve was filed as active; the % refers to the signal ratio); conditions: GR-bla HeLa, beta-lactamase reporter ratio, 18 h; activation: at 62.4 µM (top of the series)
Summary of the method: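 Reporter read-out: fluorescence intensity following 2 h room-temperature LiveBLAzer B/G FRET substrate loading. Prior step: GR-bla HeLa cells held 4 h, then treated 18 h at 37 C.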

[18] = target: Glucocorticoid receptor (Homo sapiens) (UniProt P04150); test: qHTS assay to identify small molecule antagonists of the glucocorticoid receptor (GR) signaling pathway (AID 720692; active = well fitted inhibition curve with a large enough effect in the signal ratio in the repeat runs, not every such curve was filed as active; the % refers to the signal ratio)
Summary of the method: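 Dexamethasone (5 nM final) stimulated a stably integrated GRE-beta-lactamase reporter in HeLa cells during 18 h co-incubation with compounds; signal was quantified as fluorescence intensity of B/G FRET substrate after 2 h.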

[19] = qHTS assay for small molecules that induce genotoxicity in human embryonic kidney cells expressing luciferase-tagged ATAD5 (AID 651632); also: nearly all actives have a fitted effect of over 15% in size
Summary of the method: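 Reporter cells (HEK293T) express luciferase-tagged ATAD5, a protein that accumulates after DNA damage. Treat 16 hr at 37C/5% CO2, add Amplite, wait 30 min at RT, and read luminescence.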
Tags tell the direction and shape of the fitted curve or compound fluorescence and quenching.

Chain of Glucocorticoid receptor (Homo sapiens) (P04150 whole entry, looked up): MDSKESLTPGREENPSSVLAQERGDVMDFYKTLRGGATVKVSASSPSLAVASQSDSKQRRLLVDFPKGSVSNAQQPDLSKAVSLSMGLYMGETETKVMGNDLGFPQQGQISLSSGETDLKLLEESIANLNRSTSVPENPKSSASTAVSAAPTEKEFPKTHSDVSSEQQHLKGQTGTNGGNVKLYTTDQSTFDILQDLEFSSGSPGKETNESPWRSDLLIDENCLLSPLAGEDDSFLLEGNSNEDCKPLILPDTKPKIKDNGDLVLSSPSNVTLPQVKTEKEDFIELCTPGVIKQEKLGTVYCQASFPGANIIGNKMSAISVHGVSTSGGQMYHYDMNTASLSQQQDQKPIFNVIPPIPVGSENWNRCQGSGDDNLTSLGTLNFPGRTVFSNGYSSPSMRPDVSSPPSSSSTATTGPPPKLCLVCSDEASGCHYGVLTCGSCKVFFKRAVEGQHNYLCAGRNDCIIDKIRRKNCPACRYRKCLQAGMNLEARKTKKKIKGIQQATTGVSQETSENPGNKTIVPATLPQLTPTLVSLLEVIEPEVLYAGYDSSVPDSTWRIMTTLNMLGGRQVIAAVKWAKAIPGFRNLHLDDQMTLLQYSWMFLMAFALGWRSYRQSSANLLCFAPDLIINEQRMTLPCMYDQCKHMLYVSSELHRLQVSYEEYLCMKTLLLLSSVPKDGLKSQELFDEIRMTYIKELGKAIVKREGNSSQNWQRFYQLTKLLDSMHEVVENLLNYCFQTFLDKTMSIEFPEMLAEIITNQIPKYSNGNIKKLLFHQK

SMILES	Potency [1]	Potency [2]	Potency [3]	Potency [4]	outcome [5]	Potency [6]	Potency [7]	outcome [8]	outcome [9]	Potency [10]	outcome [11]	outcome [12]	outcome [13]	Potency [14]	Potency [15]	Potency [16]	Potency [17]	Potency [18]	Potency [19]
O=[N+]([O-])c1ccc(CCl)cc1	inactive	inactive	inactive	inactive	inactive	inactive	inactive	inactive	inactive	inactive	inactive	inactive	inactive	inactive	inactive	inactive	inactive	inactive	–
O.O.O.O.O.O.O=S(=O)([O-])[O-].[Ni+2]	–	inactive	inactive	–	inactive	inactive	inactive	inactive	inactive	inactive	inactive	–	inactive	inactive	inactive	inactive	–	–	–
O.O.O.O=C([O-])[C@H]([O-])[C@@H]([O-])C(=O)[O-].O=C([O-])[C@H]([O-])[C@@H]([O-])C(=O)[O-].[K+].[K+].[Sb+3].[Sb+3]	–	inactive	inactive	–	inactive	inactive	inactive	inactive	inactive	–	inactive	inactive	inactive	inactive	inactive	inactive	–	–	–
N#Cc1c2ccccc2cc2ccccc12	–	inactive	–	1720 nM (active)	inactive	–	1260 nM [fluorescent] (active)	–	inactive	–	inactive	–	inactive	2510 nM [fluorescent] (active)	inactive	2820 nM [fluorescent] (active)	–	–	–
CC(=O)[O-].CC(=O)[O-].O.O.O.[Pb+2]	inactive	–	–	–	inactive	–	inactive	inactive	inactive	inactive	inactive	inactive	inactive	inactive	inactive	inactive	–	–	–
CC(=O)[O-].CC(=O)[O-].[Co+2]	inactive	inactive	–	–	inactive	–	inactive	–	inactive	–	inactive	inactive	inactive	inactive	inactive	inactive	–	–	–
CCCCn1cc[n+](C)c1 (tested in a mixture with another compound)	–	inactive	inactive	inactive	inactive	–	inactive	inactive	inactive	inactive	inactive	inactive	inactive	inactive	inactive	inactive	–	–	–
[Cl-].[Cl-].[Sn+2]	–	inactive	–	–	inactive	inactive	inactive	inactive	inactive	–	inactive	inactive	inactive	inactive	inactive	inactive	–	–	–
O=C(O)[C@H](O)[C@@H](O)C(=O)O	–	inactive	inactive	–	inactive	inactive	inactive	inactive	inactive	–	inactive	inactive	inactive	inactive	inactive	inactive	–	–	inactive
Oc1ccc2[nH]cc(CCCCN3CC=C(c4ccccc4)CC3)c2c1	inactive	inactive	inactive	–	inactive	inactive	inactive	inactive	inactive	inactive	inactive	–	inactive	inactive	inactive	inactive	inactive	–	–
N#Cc1sc2c(=O)c3ccccc3c(=O)c=2sc1C#N	5450 nM (active)	inactive	24300 nM (active)	24300 nM (active)	inactive	inactive	inactive	inactive	inactive	inactive	inactive	–	inactive	inactive	inactive	inactive	–	–	–
